Results: PubChem BioAssay (Tox21)
Values joined by “and” are separate entries in the source; they are usually repeats but may differ in a detail not shown here. Identical values can stand only once. Inconclusive results are not listed. Active and inactive are the calls of the source. Calls come from the whole dose curve; as a rule, active = well fitted curve in the direction sought with a large enough effect in the repeat runs; inconclusive = weak or mixed curves; inactive = no such curve, though single readings can be large; an effect the other way counts as inactive or inconclusive.

tested on: not listed separately; assay: qHTS assay to identify small molecule antagonists of the androgen receptor (AR) signaling pathway - cell viability counter screen (AID 743033; note: nearly all actives have a fitted effect of over 45% in size; note: potency is the fitted concentration of half-maximal effect); conditions: AR-bla HEK293 viability, CellTiter-Glo luminescence, 16 h; series mostly up to 58.5 µM; activity change, negative = cytotoxicity: at the top concentration
% is set by controls: 0 for no effect and ±100 for the full control effect.

Row | Structure (SMILES) | activity change, negative = cytotoxicity | Potency
1 | CC(C)=C1CC[C@@H](C)CC1=O | 2.76% (inactive) | 
2 | O=C1c2c(O)ccc([N+](=O)[O-])c2C(=O)c2c([N+](=O)[O-])ccc(O)c21 |  | 6.85 µM (active)
3 | CCCCOC(=O)C(C)CC (stereo not drawn) |  | 43.6 µM (active)
4 | CC(C)c1cccc(C(C)C)c1N1C(=O)c2ccc(O)cc2C1=O |  | 38.9 µM (active)
5 | CCCN(CCc1cccs1)[C@H]1CCc2c(O)cccc2C1 | 1.62% (inactive) | 
6 | CCCSS/C(CCO)=C(\C)N(C=O)Cc1cnc(C)nc1N | -26.2% (inactive) | 
7 | S=P(N1CC1)(N1CC1)N1CC1 | -6.66% (inactive) | 
8 | Clc1ccc(C(c2ccccc2Cl)C(Cl)Cl)cc1 (stereo not drawn) | -0.36% (inactive) | 
9 | CCCCCCCCCCCCCCNCCO | -13.8% (inactive) | 
10 | CCCCCCCCCC(=O)N(C)C | 0.0144% [at 78.9 µM] (inactive) | 
11 | CCc1cccc(C)c1 | -7.88% [at 78.9 µM] (inactive) | 
12 | C[C@@H]1CC[C@H]2C(C)(C)[C@H]3C[C@@]12CC[C@@]3(C)O | 1.36% (inactive) | 
13 | Cc1cn[nH]c1 | 4.45% (inactive) | 
14 | CC=O |  | 22.9 µM (active)
15 | Cn1cnc2ncnc(N)c21 | 2.26% (inactive) | 
16 | Clc1ccc(C(Cn2ccnc2)OCc2c(Cl)cccc2Cl)c(Cl)c1 (stereo not drawn) | -36.5% [at 27 µM] (inactive) | 
17 | Clc1ccccc1CN1CCc2sccc2C1 | -9.52% (inactive) | 
18 | CSc1ccc2c(c1)N(CCC1CCCCN1C)c1ccccc1S2 (stereo not drawn) |  | 23.9 µM (active) and 21.8 µM (active)
19 | CCN=C1C=CC(=C(c2ccc(N(CC)CC)cc2)c2ccc(N(CC)CC)cc2)c2ccccc21 |  | 0.0434 µM (active)

molecular target: Androgen receptor (Homo sapiens) (UniProt P10275); assay: qHTS assay to identify small molecule agonists of the androgen receptor (AR) signaling pathway using the MDA cell line (AID 743040; note: nearly all actives have a fitted effect of over 20% in size); conditions: MDA-kb2 AR-luc cells, MMTV luciferase, 16 h; series mostly up to 70.3 µM; activity change: at the top concentration
Sequence (P10275 whole entry, looked up): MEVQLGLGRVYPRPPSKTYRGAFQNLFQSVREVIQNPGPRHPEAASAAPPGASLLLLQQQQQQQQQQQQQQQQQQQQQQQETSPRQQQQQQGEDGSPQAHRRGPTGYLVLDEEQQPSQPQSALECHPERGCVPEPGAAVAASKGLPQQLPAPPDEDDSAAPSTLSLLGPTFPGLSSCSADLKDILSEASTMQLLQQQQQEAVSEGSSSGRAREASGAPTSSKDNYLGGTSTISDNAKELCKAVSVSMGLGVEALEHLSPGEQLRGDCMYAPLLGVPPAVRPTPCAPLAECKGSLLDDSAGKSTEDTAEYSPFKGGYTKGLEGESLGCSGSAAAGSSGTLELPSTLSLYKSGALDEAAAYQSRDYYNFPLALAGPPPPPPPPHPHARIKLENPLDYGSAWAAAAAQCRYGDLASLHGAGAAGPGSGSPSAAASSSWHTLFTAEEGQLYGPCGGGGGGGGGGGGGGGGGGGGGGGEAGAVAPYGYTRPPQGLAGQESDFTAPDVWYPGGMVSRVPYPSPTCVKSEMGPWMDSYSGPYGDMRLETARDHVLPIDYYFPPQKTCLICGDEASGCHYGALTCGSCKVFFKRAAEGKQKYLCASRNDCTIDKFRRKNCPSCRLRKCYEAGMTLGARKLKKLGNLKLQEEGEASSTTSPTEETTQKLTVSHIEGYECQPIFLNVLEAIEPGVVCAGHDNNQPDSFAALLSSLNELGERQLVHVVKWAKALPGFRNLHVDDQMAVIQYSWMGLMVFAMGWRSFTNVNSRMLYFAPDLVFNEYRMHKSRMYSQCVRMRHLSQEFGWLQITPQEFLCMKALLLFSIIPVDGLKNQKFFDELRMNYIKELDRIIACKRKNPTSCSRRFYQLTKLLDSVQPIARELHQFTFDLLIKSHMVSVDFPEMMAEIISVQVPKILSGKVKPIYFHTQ
Method in brief: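 Agonist activity is measured as luciferase luminescence in human MDA-kb2 cells whose MMTV reporter responds to both AR and GR. Compounds in DMSO incubate 16 h at 37C, 0% CO2, and ONE-Glo is read after 30 min.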

Row | Structure (SMILES) | Potency | activity change
20 | CC1=C(/C=C/C(C)=C/C=C/C(C)=C/C(=O)Nc2ccc(O)cc2)C(C)(C)CCC1 | inactive | 
21 | COc1cc(C(C)C)c2c(c1)S(=O)(=O)N(COc1cc(=O)n3cccc(OCCN4CCCCC4)c3n1)C2=O |  | -4.7% [at 32.5 µM, stronger effect = higher value] (inactive)
22 | CCCSS/C(CCO)=C(\C)N(C=O)Cc1cnc(C)nc1N |  | 10.6% (inactive)
23 | Cc1cn[nH]c1 |  | 0.94% (inactive)
24 | Clc1ccc(C(Cn2ccnc2)OCc2c(Cl)cccc2Cl)c(Cl)c1 (stereo not drawn) |  | -7.25% [at 32.5 µM, stronger effect = higher value] (inactive)

tested on: not listed separately; assay: qHTS assay to identify small molecule antagonists of the androgen receptor (AR) signaling pathway using the MDA cell line - cell viability counter screen (AID 743041; note: nearly all actives have a fitted effect of over 45% in size; note: potency is the fitted concentration of half-maximal effect); conditions: MDA-kb2 viability, CellTiter-Fluor, 16 h, cells co-treated with R1881 androgen agonist; series mostly up to 70.3 µM; viability change, negative = cytotoxic: at the top concentration
Method in brief: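 qHTS viability read-out; MDA-kb2 AR-luc; R1881-stimulated; 16 h exposure at 37C, 0% CO2; CellTiter-Fluor, 30 min; fluorescence intensity.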

Row | Structure (SMILES) | Potency | viability change, negative = cytotoxic
25 | CCCCCCCCCCCCN(CCO)CCO | 19.3 µM (active) | 
26 | CCCCNc1c(C(=O)OCC)c(C)nc2c1cnn2CC |  | 3.21% (inactive)
27 | CCCCCCCCCCCCCCCC |  | 10.4% (inactive)
28 | Oc1ccc(-c2ccccc2)c(Cl)c1 |  | -0.0038% (inactive)
29 | S=C(SSSSSSC(=S)N1CCCCC1)N1CCCCC1 | 1.51 µM (active) | 
30 | COc1cccc(CCc2ccccc2OCC(CN(C)C)OC(=O)CCC(=O)O)c1 (stereo not drawn) |  | -7.8% (inactive)
31 | ClC/C=C\CCl |  | 6.68% [at 95 µM] (inactive)
32 | O=S(=O)(O)CCCN1CCOCC1 |  | 0.655% (inactive)
33 | CC(=O)Nc1ccc(O)cc1 | inactive | 
34 | CNC(=S)NN | 48.6 µM (active) | 
35 | CNC(=O)c1cc(Oc2ccc(NC(=O)Nc3ccc(Cl)c(C(F)(F)F)c3)cc2)ccn1 | 16.8 µM (active) | 
36 | Cc1cccc(Br)c1 |  | -14.4% [at 95 µM] (inactive)
37 | CC1=C(/C=C/C(C)=C/C=C/C(C)=C/C(=O)Nc2ccc(O)cc2)C(C)(C)CCC1 | 23.7 µM (active) and 44.4 µM (active) | 
38 | CC(C)=C1CC[C@@H](C)CC1=O |  | 2.85% (inactive)
39 | O=C1c2c(O)ccc([N+](=O)[O-])c2C(=O)c2c([N+](=O)[O-])ccc(O)c21 | 21.5 µM (active) | 
40 | COc1cc(C(C)C)c2c(c1)S(=O)(=O)N(COc1cc(=O)n3cccc(OCCN4CCCCC4)c3n1)C2=O |  | 0.343% [at 32.5 µM] (inactive)
41 | CCCCOC(=O)C(C)CC (stereo not drawn) |  | -0.188% (inactive)

Row | Structure (SMILES) | Potency | viability change, negative = cytotoxic
42 | CC(C)c1cccc(C(C)C)c1N1C(=O)c2ccc(O)cc2C1=O |  | -0.252% (inactive)
43 | CCCN(CCc1cccs1)[C@H]1CCc2c(O)cccc2C1 |  | -10.9% (inactive)
44 | CCCSS/C(CCO)=C(\C)N(C=O)Cc1cnc(C)nc1N |  | -8.19% (inactive)
45 | S=P(N1CC1)(N1CC1)N1CC1 | inactive | 
46 | Clc1ccc(C(c2ccccc2Cl)C(Cl)Cl)cc1 (stereo not drawn) | inactive | 
47 | CCC(C)(C)c1cc(O)c(C(C)(C)CC)cc1O |  | -0.433% (inactive)
48 | CCCCCCCCCCCCCCNCCO |  | -1.11% (inactive)
49 | CCCCCCCCCC(=O)N(C)C |  | 9.91% [at 95 µM] (inactive)
50 | CCc1cccc(C)c1 |  | -2.31% [at 95 µM] (inactive)
51 | C[C@@H]1CC[C@H]2C(C)(C)[C@H]3C[C@@]12CC[C@@]3(C)O |  | -2.2% (inactive)
52 | Cc1cn[nH]c1 |  | 13.5% (inactive)
53 | CC=O | 63.9 µM (active) | 
54 | Cn1cnc2ncnc(N)c21 |  | -3.93% (inactive)
55 | Clc1ccc(C(Cn2ccnc2)OCc2c(Cl)cccc2Cl)c(Cl)c1 (stereo not drawn) |  | -1.8% [at 32.5 µM] (inactive)
56 | Clc1ccccc1CN1CCc2sccc2C1 |  | 7.17% (inactive)
57 | CSc1ccc2c(c1)N(CCC1CCCCN1C)c1ccccc1S2 (stereo not drawn) |  | 14.5% (inactive)
58 | CCN=C1C=CC(=C(c2ccc(N(CC)CC)cc2)c2ccc(N(CC)CC)cc2)c2ccccc21 | 0.121 µM (active) | 
